CHX counter-1 = affects cycloheximide protein synthesis inhibition readout, counter-screen; max response, %; AID 2314; hit rate 12% among 300,000; cell reporter, cycloheximide protein synthesis inhibition counterscreen; in the data active = max response mostly above about 13%, no sharp cut-off; inactive = mostly below about 14%; note: read at 38.3 µM for the half of the compounds with a filed dose
LmPK inhibitor = blocks Leishmania mexicana pyruvate kinase activity. Q27686. purified LmPK, Kinase-Glo ATP luminescence, 1 h. Potency, µM (highest dose often 57.5 µM), most hits filed as inhibitors. hit rate 0.37% among 290,000. AID 1721; active = well fitted curve in the direction sought with a large enough effect; inconclusive = small, poorly fitted or top-dose-only effect, or another doubt; inactive = no such curve, though single readings can be large; an effect the other way counts as inactive or inconclusive
Target sequence (Q27686 whole entry, looked up): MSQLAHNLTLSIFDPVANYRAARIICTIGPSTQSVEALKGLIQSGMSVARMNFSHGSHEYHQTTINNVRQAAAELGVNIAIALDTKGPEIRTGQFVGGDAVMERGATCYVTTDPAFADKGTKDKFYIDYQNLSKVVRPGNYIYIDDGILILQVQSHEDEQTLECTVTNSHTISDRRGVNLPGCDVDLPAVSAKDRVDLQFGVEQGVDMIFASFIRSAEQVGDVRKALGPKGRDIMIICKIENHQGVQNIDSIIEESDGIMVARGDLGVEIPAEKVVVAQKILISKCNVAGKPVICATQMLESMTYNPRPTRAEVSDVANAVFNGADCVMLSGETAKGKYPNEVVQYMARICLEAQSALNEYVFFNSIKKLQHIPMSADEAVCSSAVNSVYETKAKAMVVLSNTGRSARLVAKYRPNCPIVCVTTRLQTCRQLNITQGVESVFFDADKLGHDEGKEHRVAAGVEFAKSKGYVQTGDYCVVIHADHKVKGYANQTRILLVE
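ATP generated from ADP (0.1 mM) and PEP (0.5 mM) by 0.1 nM LmPK over 1 h at room temperature (pH 7.2 imidazole buffer) was detected by coupled luciferase luminescence. Values were normalized to uninhibited and no-enzyme wells.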
NS1 function inh = blocks influenza NS1 protein function. Potency, µM (series often up to 46.1 µM). hit rate 0.4% among 270,000. AID 2326; note: actives are rising curves; nearly all actives have a fitted effect of over 50% in size
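Read-out: OD600 growth recovery of NS1-expressing budding yeast. Cells grown overnight at 30C in -URA glucose medium, washed, resuspended and diluted 1:100 in 2% galactose assay medium, pH 6.0. Same strain lacking NS1 served as positive control.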
FBPA Giardia inh = inhibitors of Giardia lamblia fructose-1,6-bisphosphate aldolase | A8B2U2 | purified Giardia FBPA | Potency, µM (highest dose often 59.6 µM), actives largely listed as inhibitors | hit rate 0.71% among 290,000 | AID 2451; active = well fitted curve in the direction sought with a large enough effect; inconclusive = small, poorly fitted or top-dose-only effect, or another doubt; inactive = no such curve, though single readings can be large; an effect the other way counts as inactive or inconclusive; note: nearly all actives have a fitted effect of over 55% in size
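40 nM FBPA preincubated 10 min at RT with compound (up to 57.5 uM final), then substrate plus GAPDH/TPI/NAD/arsenate coupling and diaphorase/resazurin added. Fluorescence read after 20 min at RT, 525/598 nm.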
Shiga toxin inh = inhibitors of Shiga toxin in Vero cells; Vero cells, Shiga toxin protein synthesis inhibition reporter; inhibition, % at 38.7 µM; hit rate 9.2% among 290,000; in the data active = inhibition mostly above about 28%, no sharp cut-off; inactive = mostly below about 43%
CHX counter-2 = affects protein synthesis reporter in cycloheximide counter-screen. shares compounds with Shiga toxin inh. Cycloheximide counterscreen, protein synthesis reporter, Shiga toxin assay. Potency, µM (series often up to 38.3 µM), hits mostly activators. hit rate 3% among 510. AID 2318
Hits are given with their value; 0 = inactive; ? = inconclusive; - = not tested or not shown; + = active, no number. Only some compounds are listed: those with a hit (about 14% of all), similar ones and a draw of the others. Unless noted, calls come from the whole dose curve.

SMILES | CHX counter-1 | LmPK inhibitor | NS1 function inh | FBPA Giardia inh | Shiga toxin inh | CHX counter-2
Cc1ccc(O)c(NC(=O)C2CCCCC2)c1 | 0 | 0 | 0 | 0 | 34.3 | 0
N=c1c(S(=O)(=O)c2ccc(Cl)cc2)cc2c(=O)n3ccccc3nc2n1C1CCCCC1 | 0 | 0 | 0 | - | + | 0
COC(=O)NNC(=O)CCCOc1ccc(Cl)cc1Cl | 0 | 0 | 0 | 0 | 0 | -
O=c1cc(-c2cccc(F)c2)[nH]c2ccc(Cl)cc12 | 0 | - | - | 0 | + | 0
COc1ccc(C)cc1N1C(=N)/C(=C2/Nc3ccccc3S2)C(c2ccccc2)C1=O (centres undefined) | 0 | 0 | 0 | 0 | 20.7 | 0
Cn1c(=O)c2c(ncn2CN2CCN(Cn3cnc4c3c(=O)n(C)c(=O)n4C)CC2)n(C)c1=O | - | - | 0 | - | - | -
O=C(NNC(=O)c1nc(Cl)ccc1Cl)c1ccc(F)cc1 | 0 | 0 | 0 | - | 24.0 | 0
N#Cc1ccc(NCC(=O)Nc2ccc3c(c2)OCCO3)cc1 | 0 | 0 | - | 0 | 0 | -
CC(=O)c1cccc(N2C(=O)C3C4CCC(C4=C(C)C)C3C2=O)c1 (centres undefined) | 0 | 0 | ? | 0 | 24.9 | 0
COc1ccccc1C(=O)NNC(=O)c1ccc2ccccc2c1 | 0 | 0 | 0 | 0 | - | 0
O=C(O)C1CCCCC1C(=O)Nc1ccc(-c2ccccc2)cc1 (centres undefined) | 0 | 0 | 0 | 0 | 52.8 | 0
CCOC(=O)C1(N(CC)CC)Sc2cc(C)ccc2NC1=O (centres undefined) | 0 | 0 | 0 | - | 0 | -
CN=C1SC(CC(=O)Nc2ccccc2F)C(=O)N1C (centres undefined) | 0 | 0 | 0 | 0 | 0 | -
Cc1cccc(N2CCN(C(=O)CSc3nc4ccccc4nc3N3CC(C)OC(C)C3)CC2)c1C (centres undefined) | 0 | 0 | 0 | 0 | 0 | -
COc1ccc2[nH]c(-c3ccccc3)cc(=O)c2c1 | 0 | - | - | 0 | + | ?
S=C(NCc1ccco1)N/N=C/c1ccncc1 | 0 | 0 | 0 | 0 | 0 | -
COC(=O)/C(=C\Nc1ccc(Cl)cc1Cl)NC(=O)c1ccc(OC)cc1 | 0 | 0 | 0 | 0 | 0 | -
COCCNc1ncnc2ccc(-c3ccc(N(C)C)cc3)cc12 | - | - | - | 0 | - | -
CCOC(=O)CNC(=O)c1c(C)nn(-c2ccccc2)c1Cl | 0 | 0 | 0 | 0 | 0 | -
O=C(C(Sc1ccccc1)c1ccccc1)N1CCOCC1 (centres undefined) | 0 | 0 | 0 | 0 | 45.9 | 0
COc1cccc(CNC(=O)c2ccc(C)c(NC3=NC4CS(=O)(=O)CC4S3)c2)c1 (centres undefined) | 0 | 0 | 0 | ? | 11.1 | 0
O=C(CSc1nnc(-c2cccs2)n1-c1ccccc1)NCC1CCCO1 (centres undefined) | 0 | 0 | 0 | 0 | 0 | -
C/C(=N\Nc1ncc(Cl)cc1Cl)c1ccc2c(c1)OCO2 | 0 | 0 | 0 | 0 | 0 | -
N#Cc1cccc(NC(=O)c2cncn2-c2ccccc2)c1 | 0 | 0 | 0 | 0 | 0 | -
CC(=O)/C(C#N)=C1\NC(=O)C(Cc2ccc(C)c(C)c2)S1 (centres undefined) | 0 | 0 | 0 | 0 | 34.2 | 0
SMILES | CHX counter-1 | LmPK inhibitor | NS1 function inh | FBPA Giardia inh | Shiga toxin inh | CHX counter-2
COc1ccc(C(=O)/C(C#N)=N/Nc2ccc([N+](=O)[O-])cc2)cc1 | 0 | 0 | 0 | 0 | 0 | -
COc1cccc(/C=N/NC(=O)c2ccccc2NC(=O)c2ccco2)c1OC | 0 | 0 | 0 | 0 | 0 | -
COc1ccc(N2CCN(Cc3csc(C)c3-c3ccc(C)cc3)CC2)cc1 | 0 | 0 | 0 | ? | 39.8 | 0
COCC(=O)N1CCC(Oc2ccc(C(=O)NCc3cc(C)no3)cc2)CC1 | 0 | 0 | ? | 0 | 0 | -
COc1cc(C(=O)NCC(=O)OC(C)C(=O)Nc2ncc(Cl)cc2Cl)cc(OC)c1OC (centres undefined) | 0 | 0 | - | 0 | 0 | -
COc1ccc(-c2cc3c(=O)n(CC(=O)NCc4ccc(C)cc4)ncn3n2)cc1 | 0 | 0 | 0 | 0 | 0 | -
CCSc1nnc(-c2ccc(S(=O)(=O)N3CCCC3)cc2)n1C | 0 | 0 | 0 | 0 | 67.0 | 0
O=C(COC(=O)c1cncc(Br)c1)Nc1nc(-c2ccc(F)cc2)cs1 | 0 | 0 | 0 | 0 | 26.8 | ?
O=C(O)c1cc(S(=O)(=O)Nc2ccc(OCc3ccccc3)cc2)ccc1Br | 0 | 0 | 0 | 0 | 39.6 | ?
CC(C)(C)C(=O)Cn1ncc(N2CCOCC2)c(Br)c1=O | 0 | 0 | 0 | 0 | 25.7 | 0

Source: PubChem
